In the library only some 17% were active in any assay of this set; here they are far more common.
ATXN2 expr inh: reduces ATXN2 reporter expression in HEK-293 cells; hit rate 0.72% among 360,000; Potency, µM (titrated, usually from 57 µM), without a hit: top-dose activity change, negative = inhibition, actives largely listed as inhibitors; HEK-293 ATXN2-luciferase reporter, luminescence, 24 h; also: % is scaled to controls: 0 for no effect and ±100 for the full control effect; nearly all actives have a fitted effect of over 55% in size
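ATXN2-luciferase reporter cells (luciferase flanked by upstream and downstream ATXN2 gene portions) were treated 24 h at 37 °C with compounds at up to 57 uM. SteadyGlo luminescence gave expression; GF-AFC fluorescence gave viability.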
ATXN viability: reduces viability in counter-screen for ATXN expression inhibitors. S2 cells (HEK-293 line with an ATXN2-luciferase reporter) viability, CellTiter-Fluor protease fluorescence, 24 h. Potency, µM (highest dose often 56.7 µM), usual class: cytotoxic. hit rate 0.49% among 400,000; also: nearly all actives have a fitted effect of over 40% in size
HepG2 viability: counter-screen for TGF-b inhibitors: cytotoxicity in HepG2 cells. HepG2 CAGA-GFP viability, ATP luminescence, 18 h. Potency, µM (highest dose often 46.1 µM), for the others: top-dose activity change, negative = cytotoxicity, actives largely listed as cytotoxic. hit rate 0.76% among 410,000. AID 588856
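CellTiter-Glo luminescence gave cytotoxicity after 18 hours at 37 degrees C. The cells were HepG2 CAGA-GFP in 1% FBS DMEM, stimulated with 500 pg/mL TGF-beta after compound addition. %Activity was normalised to no-cell wells (complete cell-killing) and DMSO (no toxicity), and curves were fitted and classified.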
TDP1 cell noCPT: qHTS for Inhibitors of human tyrosyl-DNA phosphodiesterase 1 (TDP1): qHTS in cells in absence of CPT; DT40 Tdp1-/- hTDP1 cells, no CPT, ATP luminescence, 48 h; Potency, µM (top dose mostly 46.2 µM), inactives show at the highest dose activity change, negative = growth inhibition, hits mostly inhibitors; hit rate 15% among 420,000; also: % is scaled to controls: 0 for no effect and ±100 for the full control effect; nearly all actives have a fitted effect of over 55% in size
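Compound effects on proliferation are scored in DT40 Tdp1-/-;hTDP1 cells in the absence of CPT. ATP levels (CellTiter-Glo luminescence) are recorded after a ≥48 hr, 37 °C incubation.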
TGFb inhibitor: TGF-b pathway inhibition | hit rate 1.2% among 410,000 | HepG2 CAGA-GFP TGF-b/SMAD3 reporter, GFP fluorescence, 18 h; TGF-beta stimulated, 500 pg/mL final | Potency, µM (doses to about 46.1 µM), for inactives: at the highest dose activity, negative = inhibition, hits mostly inhibitors; also: % is scaled to controls: 0 for no effect and ±100 for the full control effect; nearly all actives have a fitted effect of over 65% in size
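Using HEPG2 CAGA-GFP reporter cells at 1000 cells/well, we pinned test compounds, stimulated with recombinant TGF-beta (500 pg/mL final) and measured total well GFP after 18 h.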
TDP1 cell CPT: growth inhibition of DT40 Tdp1-/-;hTDP1 cells with camptothecin (screen for TDP1 inhibitors); Potency, µM (doses to about 46.2 µM), inactives show at the top dose activity change, negative = growth inhibition, usual class: inhibitors; chicken DT40 Tdp1-/-;hTDP1 cells + 20 nM CPT, ATP luminescence, 48 h; hit rate 12% among 420,000; also: % is scaled to controls: 0 for no effect and ±100 for the full control effect; nearly all actives have a fitted effect of over 55% in size
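Cell growth measured by CellTiter-Glo luminescence after a minimum 48 h, 37 C compound exposure with 20 nM CPT in Tdp1-knockout DT40 cells stably expressing hTDP1, seeded 400/well; qHTS titration format.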
Starred values were filed as active, the others as inactive; [ ] = dose if it differs, or a comment. Calls follow the shape of the dose curve; as a rule, active = well fitted curve in the direction sought with a large enough effect; inconclusive = small, poorly fitted or top-dose-only effect, or another doubt; inactive = no such curve, though single readings can be large; an effect the other way counts as inactive or inconclusive. Potency is read from the fitted curve at half-maximal effect.

Results for Cc1nn(-c2ccccc2)c(C)c1-c1nnc(-c2c(C)nn(-c3ccccc3)c2C)o1 ?
ATXN2 expr inh: -5.3%; ATXN viability: inactive; HepG2 viability: 6.9%; TDP1 cell noCPT: 18.4µM*; TGFb inhibitor: 11.4%; TDP1 cell CPT: inconclusive

Results for Cc1cccc(-n2c(O)c(C=Nc3cc(O)ccc3C)c3ccccc3c2=O)n1 ?
ATXN2 expr inh: inconclusive; HepG2 viability: -35.9%; TDP1 cell noCPT: inconclusive; TGFb inhibitor: 115.0%; TDP1 cell CPT: 20.6µM*

How did O=C(OCc1ccc(Cl)cc1Cl)c1ccncc1 do in these assays?
ATXN2 expr inh: -7.7%; ATXN viability: inactive; HepG2 viability: 4.8%; TDP1 cell noCPT: -5.7%; TGFb inhibitor: 0.5%; TDP1 cell CPT: -14.1%

How did COc1ccc(CNC(=O)COC(=O)c2ccccc2C(=O)c2ccccc2)cc1 do in these assays?
ATXN viability: inactive; HepG2 viability: -14.1%; TDP1 cell noCPT: 8.2µM*; TGFb inhibitor: -11.4%; TDP1 cell CPT: inconclusive

What do the screens show for `CCOc1cc(-c2c(C#N)c(N)nc3c2CCCC3)ccc1O`?
ATXN2 expr inh: 6.5%; ATXN viability: inactive; HepG2 viability: -4.1%; TDP1 cell noCPT: 20.6µM*; TGFb inhibitor: -10.7%; TDP1 cell CPT: inconclusive

Results for CN(C)c1ccnc2sc3c(SCc4ccc(Cl)cc4)ncnc3c12 ?
ATXN2 expr inh: 28.2%; ATXN viability: inactive; HepG2 viability: 2.8%; TDP1 cell noCPT: 13µM*; TGFb inhibitor: 0.5%; TDP1 cell CPT: 16.4µM*

How did CCN(CC)CCNC(=S)Nc1ccc2nc(N3CCN(C)CC3)cc(C)c2c1 do in these assays?
ATXN2 expr inh: -18.2%; ATXN viability: inconclusive; HepG2 viability: -4.0%; TDP1 cell noCPT: 16.4µM*; TGFb inhibitor: 12.9%; TDP1 cell CPT: 25.9µM*

What do the screens show for `Cc1nn(C)cc1S(=O)(=O)Nc1ccccc1Br`?
ATXN2 expr inh: 6.2%; ATXN viability: inactive; HepG2 viability: -4.6%; TDP1 cell noCPT: -17.8%; TGFb inhibitor: -2.1%; TDP1 cell CPT: -2.1%

What do the screens show for `CCC1CN(CCNC(=O)c2cscn2)Cc2cc(OC)ccc2O1` (centres undefined)?
ATXN viability: inactive; TDP1 cell noCPT: -5.3%; TDP1 cell CPT: -6.5%[9.04 µM]

Results for Oc1ccccc1C1C=C(c2ccc3c(c2)OCO3)NC(c2c(F)cccc2Cl)N1 (centres undefined) ?
HepG2 viability: -86.6%; TGFb inhibitor: inconclusive
